# Reference: PubChem BioAssay (Tox21)
# Values joined by “and” are separate entries in the source; they are usually repeats but may differ in a detail not shown here. Equal entries are not always repeated. Records with an inconclusive call do not appear. Where a call stands in place of a potency, no number is given. Active and inactive are the calls of the source. Unless noted, calls come from the whole dose curve; as a rule, active = well fitted curve in the direction sought with a large enough effect in the repeat runs; inconclusive = weak or mixed curves; inactive = no such curve, though single readings can be large; an effect the other way counts as inactive or inconclusive.
# Experiments:
# [1] = target: Acetylcholinesterase (Homo sapiens) (UniProt P22303); experiment: Acetylcholinesterase (AChE) small molecule antagonists: enzyme-based qHTS assay (AID 1347397; calls by dose curve; note: nearly all actives have a fitted effect of over 55% in size); settings: Potency: AChE enzyme activity inhibition
# Summary of the method: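 Human recombinant acetylcholinesterase; substrate acetylthiocholine; thiocholine quantified with DTNB (colorimetric). Compound preincubation 30 min RT; reaction 10 min RT.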
# [2] = target: Acetylcholinesterase (Homo sapiens) (UniProt P22303); experiment: Acetylcholinesterase (AChE) small molecule antagonists: enzyme-based qHTS assay with human liver microsomes (AID 1347399; calls by dose curve; note: nearly all actives have a fitted effect of over 60% in size); settings: Potency: qHTS inhibition
# Summary of the method: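 Recombinant human AChE (50 mU/mL in the enzyme mix) and human liver microsomes (0.25 mg/mL final) were preincubated with compound and NADPH (0.25 mg/mL final) for 30 min at 37 C. Acetylthiocholine/DTNB was then added; thiocholine was read colorimetrically after 10 min at room temperature.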
# [3] = target: Cytochrome P450 2C19 (Homo sapiens) (UniProt P33261); experiment: Cytochrome P450 Family 2 Subfamily C Member 19 (CYP2C19) small molecule antagonists: luciferase reporter qHTS assay (AID 1671197); note: nearly all actives have a fitted effect of over 65% in size; note: potency is the fitted concentration of half-maximal effect; for activity change, negative = inhibition: series mostly up to about 120 µM
# Summary of the method: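 Light output is proportional to CYP2C19 activity: proluciferin substrate is converted to luciferin, then detected by a luciferin detection reagent that also stops the 1 h, 37C NADPH-driven reaction. Ketoconazole serves as positive control.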
# [4] = target: Cytochrome P450 1A2 (Homo sapiens) (UniProt P05177); experiment: Cytochrome P450 Family 1 Subfamily A Member 2 (CYP1A2) small molecule antagonists: luciferase reporter qHTS assay (AID 1671199); note: nearly all actives have a fitted effect of over 50% in size; note: potency is the fitted concentration of half-maximal effect; for activity change, negative = inhibition: series mostly up to about 120 µM
# Summary of the method: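 Inhibition of CYP1A2 conversion of proluciferin to luciferin, detected by luminescence. Reaction run 1 h at room temperature with NADPH regeneration after brief compound preincubation.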
# [5] = target: Voltage-gated inwardly rectifying potassium channel KCNH2 (Homo sapiens) (UniProt Q12809); experiment: Human Ether-a-go-go-Related Gene (hERG) channel small molecule antagonists: fluorescence cell-based qHTS assay (AID 1671200); note: nearly all actives have a fitted effect of over 50% in size; note: potency is the fitted concentration of half-maximal effect;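 for activity change, negative = inhibition: hERG-expressing U2OS cells given a thallium stimulus after FluxOR II dye loading; series mostly up to about 77 µM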
# Summary of the method: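 Read-out: thallium influx as a surrogate for potassium, tracked as fluorescence (480 nm ex/540 nm em) every second for 2 min after Stimulus Buffer addition in dye-loaded hERG-U2OS cells.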
# [6] = target: Cytochrome P450 3A4 (Homo sapiens) (UniProt P08684); experiment: Cytochrome P450 Family 3 Subfamily A Member 4 (CYP3A4) small molecule antagonists: luciferase reporter qHTS assay (AID 1671201); note: nearly all actives have a fitted effect of over 50% in size; note: potency is the fitted concentration of half-maximal effect; for activity change, negative = inhibition: series mostly up to about 120 µM
# Summary of the method: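 Luminescent readout (RLU) proportional to CYP3A4 activity, from luciferin generated off a proluciferin substrate. Enzyme–substrate mix plus compound 10 min at room temp, NADPH regeneration 1 h, detection reagent 20 min.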
# [7] = target: Cytochrome P450 2D6 (Homo sapiens) (UniProt P10635); experiment: Cytochrome P450 Family 2 Subfamily D Member 6 (CYP2D6) small molecule antagonists: luciferase reporter qHTS assay (AID 1671196); note: nearly all actives have a fitted effect of over 50% in size; note: potency is the fitted concentration of half-maximal effect; for activity change, negative = inhibition: series mostly up to about 120 µM
# Summary of the method: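 P450-Glo format: CYP2D6 converts a proluciferin substrate to luciferin in an NADPH-driven reaction lasting 1 h at room temperature. Light output, proportional to CYP2D6 activity, reflects interference by test chemicals.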
# [8] = target: Cytochrome P450 2C9 (Homo sapiens) (UniProt P11712); experiment: Cytochrome P450 Family 2 Subfamily C Member 9 (CYP2C9) small molecule antagonists: luciferase reporter qHTS assay (AID 1671198); note: nearly all actives have a fitted effect of over 50% in size; note: potency is the fitted concentration of half-maximal effect; for activity change, negative = inhibition: series mostly up to about 120 µM
# Summary of the method: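 CYP2C9 activity was measured with a P450-Glo proluciferin substrate. Enzyme–substrate mix was held with compound for 10 min at room temperature, then NADPH regeneration solution was added for 1 h at 37C. Luciferin product was read as luminescence.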
# [9] = target: Acetylcholinesterase (Homo sapiens) (UniProt P22303); experiment: Acetylcholinesterase (AChE) small molecule antagonists: fluorescence cell-based qHTS assay (AID 1347398; calls by dose curve; note: nearly all actives have a fitted effect of over 50% in size; note: potency is the fitted concentration of half-maximal effect); settings: Potency: AChE activity
# Summary of the method: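 Thiocholine generated from acetylthiocholine by SH-SY5Y cell AChE is detected with Thiolite Green (Ex/Em 490/520 nm) after 40 min at room temperature, following 30 min compound pretreatment at 37 C.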
# Chain of Cytochrome P450 2C9 (Homo sapiens) (P11712 whole entry, looked up): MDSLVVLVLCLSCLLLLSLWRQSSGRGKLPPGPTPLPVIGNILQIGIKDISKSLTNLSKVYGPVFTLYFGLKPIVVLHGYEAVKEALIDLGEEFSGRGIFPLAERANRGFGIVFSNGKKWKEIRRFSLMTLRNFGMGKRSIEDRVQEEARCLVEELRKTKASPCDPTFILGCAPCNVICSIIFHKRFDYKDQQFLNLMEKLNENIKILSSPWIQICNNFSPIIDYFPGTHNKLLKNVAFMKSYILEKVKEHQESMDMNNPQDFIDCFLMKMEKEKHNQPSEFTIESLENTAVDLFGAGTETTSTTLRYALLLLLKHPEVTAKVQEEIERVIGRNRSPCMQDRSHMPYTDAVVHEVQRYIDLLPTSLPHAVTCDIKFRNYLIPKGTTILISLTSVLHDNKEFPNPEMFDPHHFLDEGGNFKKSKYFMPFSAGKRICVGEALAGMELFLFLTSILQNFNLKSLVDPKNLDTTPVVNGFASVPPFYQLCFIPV
# Chain of Cytochrome P450 2D6 (Homo sapiens) (P10635 whole entry, looked up): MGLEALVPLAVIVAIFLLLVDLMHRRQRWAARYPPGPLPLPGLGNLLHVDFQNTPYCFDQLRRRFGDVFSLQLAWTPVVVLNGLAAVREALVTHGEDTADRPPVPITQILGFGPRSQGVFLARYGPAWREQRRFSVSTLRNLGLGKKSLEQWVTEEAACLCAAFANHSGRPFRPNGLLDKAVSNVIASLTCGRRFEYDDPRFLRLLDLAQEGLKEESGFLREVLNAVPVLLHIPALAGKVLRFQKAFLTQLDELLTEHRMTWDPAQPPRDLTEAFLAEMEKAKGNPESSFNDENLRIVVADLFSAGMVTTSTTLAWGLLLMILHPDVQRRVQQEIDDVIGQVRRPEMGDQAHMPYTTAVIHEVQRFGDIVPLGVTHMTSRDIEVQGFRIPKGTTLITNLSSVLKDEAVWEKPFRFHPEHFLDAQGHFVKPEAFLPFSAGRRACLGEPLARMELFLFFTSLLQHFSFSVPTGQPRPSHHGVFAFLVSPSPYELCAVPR
# Chain of Acetylcholinesterase (Homo sapiens) (P22303 whole entry, looked up): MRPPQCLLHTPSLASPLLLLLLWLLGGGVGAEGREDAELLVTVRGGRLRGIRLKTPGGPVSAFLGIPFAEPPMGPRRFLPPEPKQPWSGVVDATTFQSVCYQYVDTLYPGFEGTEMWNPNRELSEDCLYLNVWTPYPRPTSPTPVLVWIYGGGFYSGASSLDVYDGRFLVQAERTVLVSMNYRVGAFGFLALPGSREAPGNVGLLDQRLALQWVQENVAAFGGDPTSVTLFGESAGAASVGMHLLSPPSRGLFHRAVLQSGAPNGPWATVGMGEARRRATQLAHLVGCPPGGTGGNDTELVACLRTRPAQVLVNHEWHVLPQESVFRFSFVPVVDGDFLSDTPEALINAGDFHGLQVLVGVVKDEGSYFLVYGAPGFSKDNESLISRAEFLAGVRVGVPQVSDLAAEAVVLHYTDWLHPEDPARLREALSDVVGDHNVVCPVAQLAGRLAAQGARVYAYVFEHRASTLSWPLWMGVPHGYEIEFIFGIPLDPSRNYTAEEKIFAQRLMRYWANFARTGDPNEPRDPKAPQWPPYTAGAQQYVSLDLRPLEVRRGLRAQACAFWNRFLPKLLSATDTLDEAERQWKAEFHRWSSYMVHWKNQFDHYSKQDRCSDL
# Chain of Cytochrome P450 2C19 (Homo sapiens) (P33261 whole entry, looked up): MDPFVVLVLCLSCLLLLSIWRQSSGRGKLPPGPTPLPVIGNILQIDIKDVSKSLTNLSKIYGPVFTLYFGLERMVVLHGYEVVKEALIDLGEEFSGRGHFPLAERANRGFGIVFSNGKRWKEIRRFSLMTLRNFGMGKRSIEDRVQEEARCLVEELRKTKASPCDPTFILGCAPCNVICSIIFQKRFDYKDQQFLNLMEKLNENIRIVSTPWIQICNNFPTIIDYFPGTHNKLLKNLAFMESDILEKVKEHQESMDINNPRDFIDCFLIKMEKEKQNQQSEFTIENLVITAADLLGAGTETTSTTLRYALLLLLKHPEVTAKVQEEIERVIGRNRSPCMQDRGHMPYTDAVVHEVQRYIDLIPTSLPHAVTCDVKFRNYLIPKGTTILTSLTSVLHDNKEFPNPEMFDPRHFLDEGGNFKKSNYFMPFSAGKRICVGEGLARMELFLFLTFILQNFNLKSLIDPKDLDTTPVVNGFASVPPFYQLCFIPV
# Chain of Cytochrome P450 1A2 (Homo sapiens) (P05177 whole entry, looked up): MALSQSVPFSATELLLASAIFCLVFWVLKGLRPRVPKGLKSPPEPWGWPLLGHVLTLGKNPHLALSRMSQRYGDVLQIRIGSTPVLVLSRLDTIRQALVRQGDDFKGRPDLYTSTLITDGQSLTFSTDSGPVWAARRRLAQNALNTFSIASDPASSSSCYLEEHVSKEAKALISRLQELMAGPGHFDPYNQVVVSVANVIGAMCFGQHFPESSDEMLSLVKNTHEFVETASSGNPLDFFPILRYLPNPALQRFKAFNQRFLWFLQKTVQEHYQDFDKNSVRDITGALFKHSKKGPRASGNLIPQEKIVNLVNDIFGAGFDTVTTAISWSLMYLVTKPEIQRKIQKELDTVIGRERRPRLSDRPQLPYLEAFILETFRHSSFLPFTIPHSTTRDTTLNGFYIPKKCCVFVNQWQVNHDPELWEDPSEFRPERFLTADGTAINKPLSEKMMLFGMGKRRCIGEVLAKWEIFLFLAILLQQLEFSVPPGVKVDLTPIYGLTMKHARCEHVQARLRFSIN
# Chain of Voltage-gated inwardly rectifying potassium channel KCNH2 (Homo sapiens) (Q12809 whole entry, looked up): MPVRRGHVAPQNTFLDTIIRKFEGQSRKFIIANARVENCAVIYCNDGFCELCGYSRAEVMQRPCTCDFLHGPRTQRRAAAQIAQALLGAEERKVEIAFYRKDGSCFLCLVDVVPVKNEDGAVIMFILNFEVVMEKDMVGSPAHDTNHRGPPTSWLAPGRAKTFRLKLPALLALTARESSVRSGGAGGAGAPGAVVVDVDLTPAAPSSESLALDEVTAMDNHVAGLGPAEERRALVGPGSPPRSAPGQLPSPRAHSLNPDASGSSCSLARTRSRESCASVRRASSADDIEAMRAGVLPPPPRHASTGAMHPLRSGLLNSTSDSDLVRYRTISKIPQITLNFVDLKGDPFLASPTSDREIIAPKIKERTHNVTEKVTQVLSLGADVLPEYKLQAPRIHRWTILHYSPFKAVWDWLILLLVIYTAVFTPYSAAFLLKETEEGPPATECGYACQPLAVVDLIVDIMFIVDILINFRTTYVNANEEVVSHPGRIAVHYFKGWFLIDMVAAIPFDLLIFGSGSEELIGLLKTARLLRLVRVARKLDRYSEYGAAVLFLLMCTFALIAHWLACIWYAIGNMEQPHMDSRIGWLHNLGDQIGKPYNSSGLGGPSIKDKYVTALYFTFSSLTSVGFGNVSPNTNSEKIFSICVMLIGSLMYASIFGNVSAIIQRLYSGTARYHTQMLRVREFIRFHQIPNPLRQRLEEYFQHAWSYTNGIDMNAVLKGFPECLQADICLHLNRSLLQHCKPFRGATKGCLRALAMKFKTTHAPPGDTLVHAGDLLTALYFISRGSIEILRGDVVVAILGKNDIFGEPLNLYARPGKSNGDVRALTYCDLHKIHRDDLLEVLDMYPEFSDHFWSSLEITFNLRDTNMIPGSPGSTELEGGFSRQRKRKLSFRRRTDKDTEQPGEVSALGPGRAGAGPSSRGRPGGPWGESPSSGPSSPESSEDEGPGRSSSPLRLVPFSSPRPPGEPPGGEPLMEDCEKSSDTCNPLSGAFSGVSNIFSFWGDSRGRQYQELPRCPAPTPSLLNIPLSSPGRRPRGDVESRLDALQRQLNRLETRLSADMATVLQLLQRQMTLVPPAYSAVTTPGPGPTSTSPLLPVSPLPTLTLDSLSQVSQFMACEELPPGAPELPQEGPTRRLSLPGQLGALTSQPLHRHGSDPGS
# Chain of Cytochrome P450 3A4 (Homo sapiens) (P08684 whole entry, looked up): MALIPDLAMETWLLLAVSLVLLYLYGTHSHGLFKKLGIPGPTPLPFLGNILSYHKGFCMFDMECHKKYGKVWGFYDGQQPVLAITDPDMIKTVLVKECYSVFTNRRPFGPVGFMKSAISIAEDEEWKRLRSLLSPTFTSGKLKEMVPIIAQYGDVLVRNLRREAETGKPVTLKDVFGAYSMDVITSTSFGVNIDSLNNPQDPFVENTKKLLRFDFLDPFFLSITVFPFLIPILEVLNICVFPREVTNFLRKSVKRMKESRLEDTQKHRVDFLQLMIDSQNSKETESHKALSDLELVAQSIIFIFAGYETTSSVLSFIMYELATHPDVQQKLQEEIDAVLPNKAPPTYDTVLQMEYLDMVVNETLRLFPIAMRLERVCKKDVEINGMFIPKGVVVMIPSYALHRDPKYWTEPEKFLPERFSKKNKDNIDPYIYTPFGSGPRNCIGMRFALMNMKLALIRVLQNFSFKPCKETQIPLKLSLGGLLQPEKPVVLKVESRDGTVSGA
compound,measurement,setting,value
CCOCCOC(C)=O,Potency,[1],inactive
same,Potency,[2],inactive
same,Potency,[3],79.6 µM (active)
same,Potency,[4],43.5 µM (active)
same,Potency,[5],inactive
same,Potency,[6],inactive
CC(=O)[O-].[Tl+],Potency,[5],inactive
CC(=O)[O-].CC(=O)[O-].O.O.[Cd+2],Potency,[5],inactive
FC(F)(F)c1cccc(C2=CCN(CCc3ccc4ccccc4c3)CC2)c1,Potency,[7],0.195 µM (active)
same,Potency,[3],inactive
same,Potency,[8],inactive
same,Potency,[5],1.69 µM (active)
same,Potency,[6],inactive
CN(C)C(=S)S,Potency,[5],inactive
CN(C)CCc1c[nH]c2cccc(O)c12,Potency,[1],inactive
same,Potency,[7],7.03 µM (active)
same,Potency,[3],19.8 µM (active)
same,Potency,[8],7.89 µM (active)
same,Potency,[5],inactive
COc1cccc(C(=O)CCN[C@@H](C)[C@H](O)c2ccccc2)c1,Potency,[7],1.38 µM (active)
same,Potency,[3],21.9 µM (active)
same,Potency,[8],27.5 µM (active)
same,Potency,[4],24.5 µM (active)
same,Potency,[5],inactive
CN(C)C(=S)[S-].CN(C)C(=S)[S-].[Cu+2],"activity change, negative = inhibition",[5],-11.4% [at 15.8 µM] (inactive)
N#CCCC(Br)(C#N)CBr (stereo not drawn),Potency,[9],inactive
same,Potency,[7],inactive
same,Potency,[3],11.2 µM (active)
same,Potency,[8],8.94 µM (active)
same,Potency,[4],15.9 µM (active)
same,Potency,[5],27.5 µM (active)
same,Potency,[6],inactive
[Cd+2].[Cl-].[Cl-],Potency,[5],inactive
CCCSP(=O)(OCC)SCCC,Potency,[5],inactive
CC(=O)[O-].CC(=O)[O-].[Hg+2],Potency,[5],6.92 µM (active)
CC(C)CC(C)(c1ccc(O)cc1)c1ccc(O)cc1,Potency,[9],inactive
same,Potency,[3],35.7 µM (active) and 22.4 µM (active)
same,Potency,[8],28.3 µM (active) and 17.8 µM (active)
same,Potency,[4],inactive
same,Potency,[6],17.9 µM (active) and 31.7 µM (active)
CCOP(=S)(OCC)SCS(=O)(=O)C(C)(C)C,Potency,[3],1.78 µM (active)
same,Potency,[8],5.64 µM (active)
same,Potency,[4],44.8 µM (active)
same,Potency,[5],inactive
same,Potency,[6],2.83 µM (active)
CC(C)Oc1cccc(NC(=O)c2ccccc2C(F)(F)F)c1,Potency,[1],inactive
same,Potency,[2],inactive
same,Potency,[8],13 µM (active)
same,Potency,[4],10.6 µM (active)
same,Potency,[5],50.4 µM (active)
CC(C)CBr,Potency,[1],inactive
same,Potency,[2],inactive
same,Potency,[8],inactive
same,Potency,[4],inactive
same,Potency,[5],inactive
same,Potency,[6],inactive
Cc1cc(SCc2sc(-c3ccc(C(F)(F)F)c(F)c3)nc2C)ccc1OCC(=O)O,Potency,[9],inactive
same,Potency,[7],inactive
same,Potency,[3],inactive
same,Potency,[8],35.6 µM (active)
same,Potency,[5],inactive
same,Potency,[6],inactive
CCSC(C)CC1CC(=O)C(/C(CC)=N/OC/C=C/Cl)=C(O)C1 (stereo not drawn),Potency,[1],inactive
same,Potency,[2],inactive
same,Potency,[3],9.77 µM (active)
same,Potency,[8],13.8 µM (active)
same,Potency,[5],inactive
same,Potency,[6],8.71 µM (active)
CN(C)S(=O)(=O)N(SC(F)(Cl)Cl)c1ccccc1,Potency,[9],35.6 µM (active)
same,Potency,[3],11.2 µM (active)
same,Potency,[8],3.56 µM (active)
same,Potency,[4],22.4 µM (active)
same,Potency,[5],19.5 µM (active)
same,Potency,[6],inactive
Clc1ccc(CSC(Cn2ccnc2)c2ccc(Cl)cc2Cl)cc1 (stereo not drawn),Potency,[9],inactive
Clc1ccc(CO/N=C(\Cn2ccnc2)c2ccc(Cl)cc2Cl)c(Cl)c1,Potency,[9],inactive
same,Potency,[2],inactive
CC(C)CC(C)Nc1ccc(Nc2ccccc2)cc1 (stereo not drawn),Potency,[1],inactive
same,Potency,[3],0.698 µM (active)
same,Potency,[8],3.5 µM (active)
same,Potency,[4],22.1 µM (active)
same,Potency,[5],24.1 µM (active)
same,Potency,[6],31.2 µM (active)
